# Laboratory results from PubChem BioAssay (EPA / NIEHS).
# Active and inactive are the calls of the source. How the source made its calls: active means hit-call score of the fitted dose curve at least 0.9, where 1 is the maximum; inconclusive means response in the unintended direction; inactive means score below 0.9.
# Target: rat CYP2C11, Cyp2c11 (gene 29277) (UniProt P08683)
# Test: NVS_ADME_rCYP2C11: NovaScreen (NVS) CYP450-related Enzyme Activity (ADME) Assay for rat CYP2C11 (AID 2283118)
# Method: NVS_ADME_rCYP2C11 is a biochemical, single-readout assay that uses extracted gene-proteins in a cell-free assay. Measurements were taken 0.33 hour after chemical dosing in a 96-well plate.NVS_ADME_rCYP2C11 is one of one assay component(s) measured or calculated from the NVS_ADME_rCYP2C11 assay. It is designed to make measurements of enzyme activity, a form of enzyme reporter, as detected with fluorescence intensity signals by Fluorescence technology.Data from the assay component NVS_ADME_rCYP2C11 was analyzed into 1 assay endpoint. This assay endpoint, NVS_ADME_rCYP2C11, was analyzed in the positive analysis fitting direction relative to Acetonitrile as the negative control and baseline of activity. Using a type of enzyme reporter, loss-of-signal activity can be used to understand changes in the enzymatic activity as they relate to the gene Cyp2c11. Furthermore, this assay endpoint can be referred to as a primary readout, because this assay has produced multiple assay endpoints where this one serves a enzymatic activity function. To generalize the intended target to other relatable targets, this assay endpoint is annotated to the cyp intended target family, where the subfamily is xenobiotic metabolism.
# Binding assays used specific radioligands (tritiated, iodinated) with non-radioactive competitive displacement ligands in agonist or antagonist protocols (as indicated) and various reference compounds and inhibitors to titrate specific binding to receptors and transporters. Most enzyme assays (CYPs, kinases, phosphatases, proteases, HDACs) used recombinant protein and specific substrates (fluorescence mostly, some colorimetric and radioactive) and inhibitors, followed by a biochemical separation of substrate and product. All assays for the biochemical HTS were initially run in duplicate at a single concentration (10 uM for CYP450 assays and 25 uM for all others). […] Each assay was run with positive and negative controls, and concurrent controls on every plate. The follow-up (secondary) screen tested active chemical-pairs in concentration series, as well as a few additional assays not tested in the primary screen, some selected negative inactives, and several cases re-run in the concentration series for confirmatory purposes.
# rat CYP2C11, Cyp2c11 (gene 29277), sequence (P08683 whole entry, looked up): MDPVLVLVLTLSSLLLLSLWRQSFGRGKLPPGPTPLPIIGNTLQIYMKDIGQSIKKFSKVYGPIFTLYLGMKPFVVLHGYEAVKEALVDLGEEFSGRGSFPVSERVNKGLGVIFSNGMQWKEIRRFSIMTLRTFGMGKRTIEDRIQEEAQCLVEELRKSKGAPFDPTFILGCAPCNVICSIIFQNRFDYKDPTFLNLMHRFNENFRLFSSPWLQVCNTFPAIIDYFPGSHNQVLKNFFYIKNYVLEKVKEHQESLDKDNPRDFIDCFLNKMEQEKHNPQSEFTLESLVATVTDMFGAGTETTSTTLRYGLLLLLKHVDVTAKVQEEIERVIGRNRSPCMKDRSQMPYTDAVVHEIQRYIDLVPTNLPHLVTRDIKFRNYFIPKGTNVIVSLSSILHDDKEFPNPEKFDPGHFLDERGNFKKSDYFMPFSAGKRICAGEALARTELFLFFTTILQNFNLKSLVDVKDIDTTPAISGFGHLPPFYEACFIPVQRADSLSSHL
SMILES,AC50,outcome
CC(C1CC1)C(O)(Cn1cncn1)c1ccc(Cl)cc1 (stereo not drawn),1690 nM (active),–
FC(F)C(F)(F)OCC(Cn1cncn1)c1ccc(Cl)cc1Cl (stereo not drawn),732 nM (active),–
CCOP(=S)(OCC)Oc1ccc([N+](=O)[O-])cc1,2930 nM (active),–
CCOP(=S)(OCC)Oc1ccc2c(C)c(Cl)c(=O)oc2c1,1200 nM (active),–
CCOP(=O)(NC(C)C)Oc1ccc(SC)c(C)c1 (stereo not drawn),6430 nM (active),–
CCOC(=O)CC(SP(=O)(OC)OC)C(=O)OCC (stereo not drawn),8370 nM (active),–
C[Si](Cn1cncn1)(c1ccc(F)cc1)c1ccc(F)cc1,250 nM (active),–
C#CCC1=C(C)C(OC(=O)C2C(C=C(C)C)C2(C)C)CC1=O (stereo not drawn),–,inactive
C=C(C)[C@H]1Cc2c(ccc3c2O[C@@H]2COc4cc(OC)c(OC)cc4[C@@H]2C3=O)O1,5050 nM (active),–
O=[N+]([O-])c1cc(C(F)(F)F)c(Cl)c([N+](=O)[O-])c1Nc1ncc(C(F)(F)F)cc1Cl,2910 nM (active),–
CCOP(=O)(SC(C)CC)N1CCSC1=O (stereo not drawn),3880 nM (active),–
CCCOCC(=Nc1ccc(Cl)cc1C(F)(F)F)n1ccnc1,798 nM (active),–
CCCSP(=O)(OCC)Oc1ccc(Br)cc1Cl (stereo not drawn),226 nM (active),–
